Measured values published in PubChem BioAssay (NCI).
“And” between values parts separate entries of the source, which are not always exact repeats. Equal entries are not always repeated. About 83,000 compounds went through this panel and 20% of them were active in at least one assay; those are over-represented in the sample as a whole.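 Compound tested at a single concentration for 48 hours in 96-well plates; a percent growth value below 10 was scored as active.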 Unmarked numbers belong to inactive results.

Test system: BT-549 breast
Experiment: NCI-60 one-dose screen, 48 h (100 = growth as untreated, 0 = no growth, -100 = all killed)
Conditions: 10 µM unless noted

SMILES	growth
COC(=O)c1ccccc1Cl	98.4%
CCC(C)NC(=O)c1ccccc1C (centres undefined)	99.4%
COc1ccc(CCl)c(C)c1OC	105%
Cc1c(Cl)cc(Cl)c(N)c1Cl	112%
O=C1CCC(=O)N1CC1CC2CCC1C2 (centres undefined)	90.1%
O=C(O)c1ccc2c3ccc(C(=O)O)c4c(C(=O)O)ccc(c5ccc(C(=O)O)c1c25)c43	64.8%
Cc1onc(-c2c(F)cccc2Cl)c1-c1ncc(-c2ccc(Cl)cc2)o1	73.8% and 40.7%
CCCCCc1cc[n+](CC(=O)c2ccccc2)cc1	95.9%
C(=N\OCCc1ccccc1)/c1ccccn1	138% and 102%
COc1cc([C@@H]2c3cc4c(cc3[C@H](O)[C@H]3COC(=O)[C@@H]23)OCO4)cc(OC)c1OC	22.3%
COc1ccc(/C=N/NC(N)=S)cc1	104%
N=c1sc2ccccc2n1CC(=O)O	99.2%
O=C(O)/C=C/C=C/c1ccccc1	103% and 107%
CC(C)(C)OC(=O)CC1(O)CCCCC1	110%
Cc1nc(Nc2ccc(Cl)cc2)c2cnn(-c3ccccc3)c2n1	102%
CC(=O)Oc1cc(C)c(OC(C)=O)c(C)c1C	117%
CCC(C)(O)CCC(C)(O)CC (centres undefined)	107%
Clc1ccc2sc(-c3ccccc3)nc2c1	109%
Cc1ccc([N+](=O)[O-])cc1Br	110%
COCCCNC1=C(C#N)C(=O)NC(c2cccs2)S1 (centres undefined)	96%

SMILES	growth
OCCSc1ccc(Cl)cc1	111% and 94.7%
Nc1[nH][nH]c(=O)c1N=Nc1ccccc1	101% and 133%
CS(=O)(=O)c1nsc(N)n1	107%
Cc1cc(Cl)nc(Nc2ccccc2)n1	108%
O=C(O)C1CSCN1 (centres undefined)	99%
C/C=C(/C(=O)NC(N)=O)C(C)C	106%
O=[N+]([O-])c1ccc(NC(c2ccccc2)c2ccc3cccnc3c2O)cc1 (centres undefined)	39%
CCCCC/C(C)=N\NC(N)=S	96.7%
CC(C)(C)C1CCC(=NO)CC1 (centres undefined)	115%
CCOC(C)=N	108%
CN(C)C(=S)N(C)C	107%
NNC(=O)Nc1ccccc1	104%
COC(=O)c1cc(C(=O)OC)cc([N+](=O)[O-])c1	91.6%
OCCS	134%
COc1ccc(/C=N/Nc2nc3ccccc3s2)cc1	97.6%
Cc1cc(O)c(C(C)C)cc1N=O	114% and 95.9%
O=C(c1ccccc1)C1(Br)CCCCC1	105%
COc1ccc2oc3c(ccc[n+]3C)c(=O)c2c1	103%
CCCC(=O)Oc1ccc(CC)cc1	107%
